This passage reports ΔTm results from ChEMBL document CHEMBL5308504, “Tm Shift (DSF) assay results for EUbOPEN Chemogenomics Library” (2023).

Structures are written as SMILES. “And” between values parts separate entries of the source, which are not always exact repeats. Equal entries are not always repeated.

In the experiment the target is T1, Transcription intermediary factor 1-alpha (Homo sapiens) (UniProt O15164).
T1 sequence (whole entry): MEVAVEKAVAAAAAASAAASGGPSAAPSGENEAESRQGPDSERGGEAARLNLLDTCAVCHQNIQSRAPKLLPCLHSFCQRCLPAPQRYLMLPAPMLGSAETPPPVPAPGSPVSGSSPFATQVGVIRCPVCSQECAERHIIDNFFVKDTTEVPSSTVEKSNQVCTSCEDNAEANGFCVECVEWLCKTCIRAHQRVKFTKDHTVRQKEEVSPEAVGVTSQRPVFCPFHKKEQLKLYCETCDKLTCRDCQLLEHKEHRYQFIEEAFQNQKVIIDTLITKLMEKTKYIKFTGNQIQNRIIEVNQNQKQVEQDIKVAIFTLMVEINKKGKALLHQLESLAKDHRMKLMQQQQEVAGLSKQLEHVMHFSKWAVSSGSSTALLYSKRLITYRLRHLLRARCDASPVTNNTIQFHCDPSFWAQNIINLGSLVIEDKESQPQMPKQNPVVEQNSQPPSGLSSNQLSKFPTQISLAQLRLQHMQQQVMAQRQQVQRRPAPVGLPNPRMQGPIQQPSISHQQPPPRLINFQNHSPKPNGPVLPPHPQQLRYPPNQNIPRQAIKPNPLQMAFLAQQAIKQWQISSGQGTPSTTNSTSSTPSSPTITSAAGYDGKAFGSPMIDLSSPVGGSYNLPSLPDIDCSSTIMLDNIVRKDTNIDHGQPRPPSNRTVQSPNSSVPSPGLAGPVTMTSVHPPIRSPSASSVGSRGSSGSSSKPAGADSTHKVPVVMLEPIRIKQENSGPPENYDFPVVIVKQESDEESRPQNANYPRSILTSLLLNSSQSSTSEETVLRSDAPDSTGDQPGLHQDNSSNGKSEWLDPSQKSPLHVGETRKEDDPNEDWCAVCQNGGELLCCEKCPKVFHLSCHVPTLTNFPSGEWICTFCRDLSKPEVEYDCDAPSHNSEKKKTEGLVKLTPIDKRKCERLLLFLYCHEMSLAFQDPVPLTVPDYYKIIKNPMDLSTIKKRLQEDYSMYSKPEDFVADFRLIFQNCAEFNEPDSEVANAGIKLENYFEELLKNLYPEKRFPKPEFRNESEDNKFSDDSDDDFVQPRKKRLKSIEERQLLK
As to conditions: Compound concentration 20.0 uM, Protein concentration 2.0 uM, Result type QC Liability.
Turning to `O=C(O)CCCN1CCC[C@H]1COc1ccc(Oc2ccc(Cl)cc2)cc1`, the ΔTm was -0.92 °C.

`Nc1ncnc2c1ccn2[C@@H]1O[C@H]([C@@H](O)c2ccccc2)[C@@H](O)[C@H]1O`: the thermal shift (ΔTm) was -3.4 °C.

On to `NC(=O)OC[C@H](NC(=O)Cn1nc(-c2ccc(Cl)cc2)n(C[C@H](O)C(F)(F)F)c1=O)c1cccc(C(F)(F)F)c1`, for which the ΔTm is 0.59 °C.

Turning to `CCC(=O)N[C@@H]1CC[C@H](C(=O)N(C)c2ccc(-c3nc4ccccc4o3)cc2)C1`, the shift in melting temperature (ΔTm) came to 0.25 °C.

In the case of `CC(=O)c1c(C)c2cnc(Nc3ccc(N4CCN(CCOCCOCCOCCNC(=O)COc5cccc6c5C(=O)N(C5CCC(=O)NC5=O)C6=O)CC4)cn3)nc2n(C2CCCC2)c1=O` (centres undefined), the ΔTm was found to be 0.27 °C.

Consider `Cc1cc(OCCC(C)(C)O)cc(C)c1-c1ccc(F)c2c1CC[C@H]2Oc1ccc2c(c1)OC[C@H]2CC(=O)O`, for which the ΔTm is -2.29 °C.

`CC(C)C(=O)N1CCC(c2cn(C)c3ncc(NC(=O)c4cccc(C#N)c4)c(C(F)(F)F)c23)CC1`: the ΔTm is -2.5 °C.

On to `CCNC1=N[C@@H]2[C@@H](O)[C@H](O)[C@@H](CO)O[C@@H]2S1`, for which the ΔTm is -2.58 °C.

Turning to `CC(C)c1cnc(NC(=O)Cc2ccccc2)s1`, the ΔTm is -1.45 °C.

Consider `COc1cc(C(=O)NCCOCCOCCOCC(=O)N[C@H](C(=O)N2C[C@@H](O)C[C@H]2C(=O)NCc2ccc(-c3scnc3C)cc2)C(C)(C)C)ccc1Nc1ncc(C(F)(F)F)c(Oc2cccc3c2C(=O)CC3)n1`, for which the ΔTm turned out to be 2.2 °C.

Consider `CS(=O)(=O)NC(=O)CCC/C=C\C[C@H]1C(=O)C[C@@H](O)[C@@H]1/C=C/[C@@H](O)COc1ccccc1`, for which the shift in melting temperature (ΔTm) is -0.45 °C.

Consider `CC(C(=O)Nc1cc(C#N)ccc1CCCC(=O)O)c1ccc(F)c2ccccc12` (centres undefined), for which the thermal shift (ΔTm) was -1.35 °C.

In the case of `O=C(O)c1cccc(C2=C(c3cc(Cl)ccc3OCc3ccc(F)cc3F)CCC2)n1`, the ΔTm was -2.91 °C.

Take `O=C(NCc1ccc(F)cc1)C1CCN(S(=O)(=O)c2cc(Cl)cc(Cl)c2)CC1`: the thermal shift (ΔTm) came to 0.44 °C.

`O=C(O)Cc1cc(I)c(Oc2ccc(O)c(I)c2)c(I)c1`: the ΔTm was -2.6 °C.

On to `NCc1ccc(OCCCc2sc(-c3ccc4c(c3)/C(=N/Nc3nc5ccccc5s3)CCC4)nc2C(=O)O)cc1`, for which the ΔTm was -0.58 °C.

As to `CC[C@@H](Nc1c(C#N)c(-c2ccc(-c3cccc(C)c3F)cc2)nc2cnccc12)C(=O)O`, the ΔTm is -1.3 °C.

On to `CC(=O)O[C@H]1C(=O)[C@@]2(C)[C@H]([C@H](OC(=O)c3ccccc3)[C@]3(O)C[C@H](OC(=O)[C@H](O)[C@@H](NC(=O)c4ccccc4)c4ccccc4)C(C)=C1C3(C)C)[C@]1(OC(C)=O)CO[C@@H]1C[C@@H]2O`, for which the shift in melting temperature (ΔTm) is -0.24 °C.

As for `CCS(=O)(=O)c1ccc(OC)c(Nc2ncc(-c3cccc(F)c3)o2)c1`, the shift in melting temperature (ΔTm) was -1.42 °C.

Regarding `CCN(C)C(=O)c1ccc2c(c1)NC(=O)/C2=C(\NC1CCN(C)CC1)c1ccccc1`, the shift in melting temperature (ΔTm) came to 0.21 °C.

Turning to `c1ccc(C2CCN(c3cnc4c(N5CCOCC5)nccn34)CC2)cc1`, the ΔTm is -1.25 °C.

Consider `COc1c(NC(=O)c2cc3cccc(Oc4ccnc(C(=O)N5CCN(C)CC5)c4)c3n2C)cc(C(C)(C)C)cc1NS(C)(=O)=O`, for which the ΔTm is -2.21 °C.

Turning to `CCN(C)S(=O)(=O)Nc1cccc(-c2ccc3c(NC(=O)C4CC4)n[nH]c3c2)c1`, the thermal shift (ΔTm) is -0.53 °C.

Take `CCc1cc2c(cc1N1CCC(N3CCOCC3)CC1)C(C)(C)c1[nH]c3cc(C#N)ccc3c1C2=O`: the ΔTm was -0.86 °C.

Regarding `Nc1nc(-c2nn(Cc3ccccc3F)c3ncccc23)ncc1C1CC1`, the shift in melting temperature (ΔTm) came to 0.4 °C.

As for `Cc1ccc2c(NS(=O)(=O)c3ccccc3Cl)cccc2c1Oc1ncccc1-c1ccnc(N[C@H]2CCCNC2)n1`, the ΔTm worked out at 1.37 °C.

Turning to `C[C@@H]1C[C@H](C)CN(c2ncc(Cl)c(Nc3ccc4c(c3)cc(OC(C)(C)C(=O)O)c(=O)n4C)n2)C1`, the thermal shift (ΔTm) was 0.15 °C.

On to `NC1(c2ccc(-c3nc4c(O)ccnn4c3-c3ccccc3)cc2)CCC1`, for which the shift in melting temperature (ΔTm) was -1.89 °C.

As to `CO[C@H]1CC[C@H](N(c2cc(F)c(Oc3ncc(Cn4nccn4)cc3C(F)(F)F)cc2C(=O)O)C(=O)[C@H]2CC[C@H](C)CC2)CC1`, the ΔTm is -0.09 °C.

On to `CCOC(=O)N1CCC(CN(Cc2ccc(Cl)cc2)Cc2ccc([N+](=O)[O-])s2)C1` (centres undefined), for which the ΔTm is -4.19 °C.

With `CN(C)C(=O)c1sc2nc(N3CCC(S(C)(=O)=O)CC3)cc(C(F)(F)F)c2c1N`, the ΔTm was 0.17 °C and 0.19 °C.

On to `COCCCS(=O)(=O)c1cc(C)c(-c2ccc(F)c3c2CC[C@H]3Oc2ccc3c(c2)OC[C@H]3CC(=O)O)c(C)c1`, for which the thermal shift (ΔTm) was -0.22 °C.

In the case of `COc1cc(C)c(S(=O)(=O)N(C)CCC(=O)N[C@H]2CC[C@@H](N3CCC4CN(C)CC4C3)CC2)c(C)c1` (some centres undefined), the shift in melting temperature (ΔTm) was -0.4 °C.

For the compound `CC(C)[C@H](CO)Nc1nc(Nc2ccc(C(=O)O)c(Cl)c2)c2ncn(C(C)C)c2n1`, the ΔTm was -2.66 °C.

By ΔTm is commonly meant the change in melting temperature against a reference sample.
